Bioassay records (PubChem)
In the library only some 11% were active in any assay of this set; here they are far more common.
IMPase inh – membrane-permeable compound that blocks inositol monophosphatase. P97697. CHO-M1 cells, IP1 accumulation, HTRF TR-FRET ratio. inhibition (IP1 accumulation), % at 46.1 µM. 120,000 tested, under 10 active. AID 901; active = well fitted curve in the direction sought with a large enough effect in the signal ratio, not every such curve was filed as active; inconclusive = small, poorly fitted or top-dose-only effect, or a change in a side signal; inactive = no such curve, though single readings can be large or run the other way; the % refers to the signal ratio;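 note: cells stimulated with carbachol in lithium chloride buffer; plate controls were DMSO basal wells for no effect and reference inhibitor wells for full effect; higher means more IMPase inhibition seen as more IP1 and lower FRET ratio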
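CHO-M1, 2000 cells/well, cultured 16–30 h; cpd up to 46 uM; carbachol (50 uM solution, stimulation buffer w/ 50 mM LiCl, pH 7.4), 30 min 37C; IP-One TR-FRET, 10 min RT; Ex 320/Em 665, 620; Hill-fit AC50.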
NPSR antagonist – blocks cAMP signaling of the human neuropeptide S receptor; CHO-NPSR cells, cAMP TR-FRET, antagonist mode; Potency, µM (highest dose often 38.3 µM), for the others: top-dose activity change, negative = inhibition, actives largely listed as inhibitors; hit rate 1% among 220,000; AID 1461; note: potency is the fitted concentration of half-maximal effect; nearly all actives have a fitted effect of over 50% in size
Target sequence (Q6W5P4 whole entry, looked up): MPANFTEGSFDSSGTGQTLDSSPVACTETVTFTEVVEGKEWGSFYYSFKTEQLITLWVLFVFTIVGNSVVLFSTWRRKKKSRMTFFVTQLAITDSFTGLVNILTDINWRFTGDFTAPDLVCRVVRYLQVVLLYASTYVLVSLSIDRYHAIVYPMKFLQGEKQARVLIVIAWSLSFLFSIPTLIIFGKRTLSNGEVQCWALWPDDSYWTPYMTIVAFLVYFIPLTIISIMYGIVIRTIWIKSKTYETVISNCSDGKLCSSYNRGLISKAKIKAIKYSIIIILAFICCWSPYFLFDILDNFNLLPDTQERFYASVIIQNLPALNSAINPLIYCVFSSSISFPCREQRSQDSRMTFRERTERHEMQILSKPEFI
ALDH1A1 block – blocks purified human ALDH1A1 activity; Potency, µM (doses to about 75.3 µM), inactives show top-dose activity, negative = inhibition, usual class: inhibitors; P00352; Purified ALDH1A1, NADH fluorescence, propionaldehyde substrate; hit rate 7.3% among 220,000; active = well fitted inhibition curve with a large enough effect, not every such curve was filed as active; inconclusive = small, poorly fitted or top-dose-only effect, or another doubt; inactive = no such curve, though single readings can be large or run the other way;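 note: potency is the fitted concentration of half-maximal effect; plate controls were no enzyme wells and a reference inhibitor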
HPGD block – HPGD (human) dehydrogenase inhibition; P15428; purified HPGD, NADH fluorescence kinetic, PGE2 substrate; Potency, µM, without a hit: at the highest dose activity change, negative = inhibition, usual class: inhibitors; hit rate 4.3% among 150,000; AID 894; active = well fitted inhibition curve with a large enough effect, not every such curve was filed as active; inconclusive = small, poorly fitted or top-dose-only effect, or another doubt; inactive = no such curve, though single readings can be large or run the other way; note: potency is the fitted concentration of half-maximal effect
Target sequence (P15428 whole entry, looked up): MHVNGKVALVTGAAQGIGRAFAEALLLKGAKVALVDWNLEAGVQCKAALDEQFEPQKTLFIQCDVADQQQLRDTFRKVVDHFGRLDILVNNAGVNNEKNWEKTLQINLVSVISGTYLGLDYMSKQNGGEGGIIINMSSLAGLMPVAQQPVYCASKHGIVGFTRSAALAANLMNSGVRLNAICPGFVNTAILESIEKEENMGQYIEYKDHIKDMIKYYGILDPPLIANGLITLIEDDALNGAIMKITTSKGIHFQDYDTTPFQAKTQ
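NADH formation kinetics: reaction with 30 uM PGE2 and 1 mM NAD+ (final), 20 nM enzyme, Tris-HCl pH 8 with Tween 20, after 15 min compound preincubation at room temperature. Fluorescence change, last versus first of five reads.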
PNC inhibitor – inhibitors of perinucleolar compartment assembly. PC3M PTB-GFP, PNC prevalence imaging, 16 h; hits give low values. activity change (PNC), negative = inhibition, % at 10 µM. hit rate 3.1% among 140,000. AID 2417;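 active = readout at or below -70, meaning at least 70% loss of cells showing the perinucleolar compartment, a nuclear body marking cancer cells; inconclusive = readout between -30 and a set limit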;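 note: plate controls were DMSO wells for no effect and camptothecin positive control wells for full effect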
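Read-out is percentage of cells bearing a perinucleolar compartment, from automated 20x imaging of fixed, Hoechst-stained PC3M PTB-GFP cells. Cells were seeded 4 h, then exposed 16 h to compound (23 nl of library stock) in duplicate plates.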
IMPase Li cell – IMPase inhibition in cells with lithium potentiation. hit rate 0.35% among 210,000. Potency, µM (series often up to 59.4 µM), inactives show at the top dose activity, negative = IMPase inhibition, actives largely listed as inhibitors. CHO-M1 cells, IP1 TR-FRET (IP-One), carbachol + lithium;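 note: IP1 builds up when IMPase is blocked and the TR-FRET signal falls; potency is the fitted concentration of half-maximal effect; plate controls were basal vehicle for no effect and high inhibitor control for full effect; nearly all actives have a fitted effect of over 50% in size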
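IP1 accumulation measured by competitive TR-FRET in lysed CHO-M1 cells after 30 min compound exposure at 37C, with a small lithium addition to potentiate weak responses. Hill-equation AC50 from ratio and donor-channel data.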
* = called active by the depositor; ? = inconclusive; . = no result shown; [ ] = dose if it differs, or a comment. Unless noted, calls come from the whole dose curve; as a rule, active = well fitted curve in the direction sought with a large enough effect; inconclusive = small, poorly fitted or top-dose-only effect, or another doubt; inactive = no such curve, though single readings can be large; an effect the other way counts as inactive or inconclusive. Unless noted, % is set by controls: 0 for no effect and ±100 for the full control effect.

SMILES | IMPase inh | NPSR antagonist | ALDH1A1 block | HPGD block | PNC inhibitor | IMPase Li cell
Cn1nc(C(=O)NCc2ccccc2)c2ccccc2c1=O | 0 | 1%[46.1 µM] | 20µM* | -13% | -7 | 26%[38.3 µM]
COCCn1nnnc1C(c1cccs1)N1CCN(c2cccc(C(F)(F)F)c2)CC1 (stereo not drawn) | ? | -18%[46.1 µM] | ? | -1% | ? | 22%[38.3 µM]
Cc1c(NC(=O)COC(=O)c2cc(-c3cccc4ccccc34)nc3ccccc23)c(=O)n(-c2ccccc2)n1C | 12 | -17% | -3% | ? | -26 | -12%
COc1cccc2c1C(=O)c1c(O)c3c(c(O)c1C2=O)C[C@@](O)(C(C)=O)C[C@@H]3O[C@H]1C[C@H](N)[C@H](O)[C@H](C)O1 | 16 | ? | ? | -15% | -115* | 33%
COc1ccc(Nc2nc3ccc(Cl)cc3n3nnnc23)cc1OC | 10 | . | . | . | . | .
CCc1ccc(NC(=O)CSc2nnc(Cc3cccn3C)n2-c2ccc(F)cc2)cc1 | -2 | -13%[46.1 µM] | ? | -7% | -90* | 31%[38.3 µM]
COCCn1c(=S)[nH]c2cc(C(=O)NCC3CCCO3)ccc2c1=O (stereo not drawn) | -2 | -15%[46.1 µM] | 16µM* | -9% | 46 | 1%
Cc1nnsc1C(=O)NNc1ccc(C(C)(C)C)cc1 | . | -8% | 32µM* | . | . | .
COc1ccc(NC(=S)Nc2ccc(N)c([N+](=O)[O-])c2)cc1 | 6 | -16%[46.1 µM] | 25µM* | ? | -21 | 3%[38.3 µM]
Cc1cc(C(F)F)n2nc(C(=O)Nc3sc4c(c3C(N)=O)CCC4)nc2n1 | 0 | 8% | 16µM* | -20% | 1 | 7%
CCOc1cc(/C=C2\SC(=S)N(C(C(=O)O)c3ccccc3)C2=O)ccc1O (stereo not drawn) | . | 30% | 32µM* | . | . | .
COc1cc(C2c3c(n[nH]c3C)C(=O)N2c2ccc(Br)cc2)ccc1O (stereo not drawn) | 1 | 4%[46.1 µM] | 7% | -7% | 32 | 21%[38.3 µM]
O=C1c2cccc3cccc(c23)C(=O)N1c1ccncc1 | -3 | -1%[46.1 µM] | ? | ? | -100* | 5%
COc1ccc(Br)cc1CN(C)C(C)C(=O)Nc1cccc(C(C)=O)c1 (stereo not drawn) | . | -45% | 10µM* | . | . | 22%
CCS(=O)(=O)c1nc(S(=O)(=O)c2ccc(Cl)cc2)c(N2CCc3ccccc3C2)s1 | . | -2% | 1.4µM* | -8% | ? | 4%
Cc1cc(C)n(-c2nc3c(c(=O)[nH]c(=O)n3C)n2CC(O)COc2ccc(Cl)cc2Cl)n1 (stereo not drawn) | -5 | 25%[46.1 µM] | 3% | 3.5µM* | 61 | 5%
O=S(=O)(c1cnc(Cl)c(Cl)c1)N1CCN(c2ncccn2)CC1 | . | 10% | 0.79µM* | . | . | .
CCOC(=O)C1(C(F)(F)F)N=C(c2ccccc2F)OC(N(C)C)=N1 (stereo not drawn) | . | 3% | . | . | . | .
O=C(O)CCSc1ccccn1 | . | -14% | ? | . | . | -4%
COC(=O)c1sccc1N/N=C/c1cccc(OC)c1O | . | 33% | 3% | -22% | -116* | -5%
FC(F)Oc1ccc(NC(=S)NNc2ccnc3cc(Cl)ccc23)cc1 | . | -2% | 8.9µM* | . | . | 4%
CN(C)c1nc(-c2cccnc2)nc2ccccc12 | . | . | ? | . | . | -1%
Cc1ccc(N(Cc2cc3ccc(C)cc3[nH]c2=O)C(=O)c2ccco2)c(C)c1 | . | 35% | . | . | . | .
CCOC(=O)C(NC(=O)CC)(Nc1ccccc1)C(F)(F)F (stereo not drawn) | . | 15% | 7% | -2% | 48 | -7%
COc1ccc(OCC(O)CN2C(=O)c3ccccc3S2(=O)=O)cc1 (stereo not drawn) | 2 | -18%[46.1 µM] | ? | -12% | -83* | -18%[38.3 µM]
SMILES | IMPase inh | NPSR antagonist | ALDH1A1 block | HPGD block | PNC inhibitor | IMPase Li cell
COc1ccc(/C=C2/NC(=O)N(Cc3ccccc3F)C2=O)cc1OC | . | 0% | ? | . | . | -4%
COc1ccc(NC(=O)CSc2nc3c(c(=O)n2-c2ccc(F)cc2)SCC3)cc1 | 1 | ? | ? | -5% | ? | 14%[38.3 µM]
Fc1cccc(Cc2noc(CN3CCC(c4ccncc4)CC3)n2)c1 | . | -1% | -4% | . | . | 11%
CCOC(=O)c1cc(C#N)c(SCC(N)=O)[nH]c1=O | . | -8% | . | . | . | .
c1ccc(CNn2c(N3CCOCC3)nc3ccccc32)cc1 | -7 | -2%[46.1 µM] | -5% | -5% | 9 | .
Cc1ccc(Nc2c(-c3ccc(N(C)C)cc3)nc3ncccn23)cc1 | . | 49% | ? | . | . | .
CCOc1ccc(C(C)NC(=O)C2CCC2)cc1 (stereo not drawn) | . | 10% | -1% | 25µM* | 21 | 6%
C=CCNC(=O)CN(c1ccc(F)cc1)S(=O)(=O)c1ccc(OC)cc1 | -7 | -3%[46.1 µM] | 8% | -6% | 15 | 6%[38.3 µM]
Cc1ccc(NC(=S)N(CCN(C)C)Cc2cc3cc(C)cc(C)c3[nH]c2=O)cc1 | . | -41% | 13% | -4% | -116* | 2%
Cc1cc(NC(=O)CC23CC4CC(C2)CC(CC(=O)Nc2cc(C)on2)(C4)C3)no1 | 3 | -11%[46.1 µM] | ? | -7% | -92* | 28%[38.3 µM]
CCOC(=O)CSc1nc(C)cc(Oc2ccc(=O)n(C)n2)n1 | . | 9% | 6% | -2% | 32 | -8%
O=C(c1ccccc1)c1c[nH]c(C(=O)NNc2ccccc2)c1 | . | -20% | 22µM* | . | . | 10%
COc1ccc(CCNC(=O)C2CC(=O)N(C3CCCCCCC3)C2)cc1OC (stereo not drawn) | -4 | -9%[46.1 µM] | ? | -2% | 11 | 4%[38.3 µM]
COc1ccccc1/C=C1\SC(=O)N(CCC(=O)NNC(=O)c2ccccc2Cl)C1=O | -5 | -18%[46.1 µM] | ? | 48% | -93* | 7%
